Measurements reported in PMC7862700, “An all-to-all approach to the identification of sequence-specific readers for epigenetic DNA modifications on cytosine”.

Key:
Test in all cases: DAPPL (digital affinity profiling via proximity ligation, sequencing); 10 mM Tris-HCl pH 7.5, 50 mM NaCl, 1 mM DTT, 4% glycerol, room temperature, 30 min; GST-TFs on glutathione beads, 16-mer random dsDNA library, 0.1% formaldehyde crosslink after washing; high values mean tight binding
Conditions in all cases: protein: recombinant; tags: N-terminal GST; dsDNA, one strand shown
FLI1 = target: T1, FLI1 (Homo sapiens, UniProt Q01543 1-452)
T1 sequence: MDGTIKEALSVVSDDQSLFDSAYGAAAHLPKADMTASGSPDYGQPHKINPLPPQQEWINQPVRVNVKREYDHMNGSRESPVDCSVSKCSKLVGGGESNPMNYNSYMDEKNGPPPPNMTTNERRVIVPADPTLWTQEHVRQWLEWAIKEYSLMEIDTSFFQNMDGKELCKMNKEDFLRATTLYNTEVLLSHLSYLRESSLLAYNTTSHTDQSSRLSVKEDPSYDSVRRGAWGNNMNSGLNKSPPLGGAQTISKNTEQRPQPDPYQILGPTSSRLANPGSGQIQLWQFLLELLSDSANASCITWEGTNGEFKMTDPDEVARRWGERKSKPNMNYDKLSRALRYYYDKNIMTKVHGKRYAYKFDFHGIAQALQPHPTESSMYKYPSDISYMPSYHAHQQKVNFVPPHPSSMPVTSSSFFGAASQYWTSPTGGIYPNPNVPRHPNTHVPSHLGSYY
In short: (§1)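 Binding signal is defined as a hexamer's read frequency for one factor over its frequency for the tag-only sample. To obtain reads, GST-fused human transcription factors were expressed in yeast, captured on glutathione beads, barcoded with DNA and pooled with that sample. Pools met 200 nmole of a 16-mer random double-stranded DNA library in Tris/NaCl/DTT/glycerol buffer for 30 min at room temperature before washing, 0.1% formaldehyde crosslinking, proximity ligation (BsaI/T4 ligase, 1 h, 37 °C), PCR and Illumina NextSeq500 sequencing.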

ELK1 = target: T2, ELK1 (Homo sapiens, UniProt P19419 1-428)
T2 sequence: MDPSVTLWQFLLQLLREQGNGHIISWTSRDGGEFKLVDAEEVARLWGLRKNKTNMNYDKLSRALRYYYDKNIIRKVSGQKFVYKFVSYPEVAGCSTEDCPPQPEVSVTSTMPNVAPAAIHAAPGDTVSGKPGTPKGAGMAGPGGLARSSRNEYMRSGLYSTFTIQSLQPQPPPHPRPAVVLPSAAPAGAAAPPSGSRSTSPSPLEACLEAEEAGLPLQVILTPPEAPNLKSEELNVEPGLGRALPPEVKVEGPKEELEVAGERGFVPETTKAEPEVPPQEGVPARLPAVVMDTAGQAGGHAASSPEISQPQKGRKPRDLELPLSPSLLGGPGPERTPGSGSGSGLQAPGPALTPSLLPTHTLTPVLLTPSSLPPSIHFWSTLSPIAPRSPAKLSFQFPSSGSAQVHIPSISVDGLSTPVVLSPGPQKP
In short: as §1

ERG = target: T3, ERG (Homo sapiens, UniProt P11308 1-479)
T3 sequence: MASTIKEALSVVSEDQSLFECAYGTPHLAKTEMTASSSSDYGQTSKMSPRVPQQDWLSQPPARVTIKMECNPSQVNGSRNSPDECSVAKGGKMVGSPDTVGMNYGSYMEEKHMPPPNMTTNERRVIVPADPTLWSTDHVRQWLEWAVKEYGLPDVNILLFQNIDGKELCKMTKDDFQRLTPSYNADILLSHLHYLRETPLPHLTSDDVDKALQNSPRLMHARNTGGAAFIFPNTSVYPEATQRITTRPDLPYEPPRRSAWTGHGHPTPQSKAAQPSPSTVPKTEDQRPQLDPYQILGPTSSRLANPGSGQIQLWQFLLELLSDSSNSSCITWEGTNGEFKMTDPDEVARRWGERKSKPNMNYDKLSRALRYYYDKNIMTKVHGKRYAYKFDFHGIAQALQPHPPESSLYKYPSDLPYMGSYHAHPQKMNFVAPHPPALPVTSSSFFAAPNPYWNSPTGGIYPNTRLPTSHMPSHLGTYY
In short: as §1

ELF1 = ELF1 (Homo sapiens, UniProt P32519 1-619)
Sequence of ELF1 (P32519 whole entry): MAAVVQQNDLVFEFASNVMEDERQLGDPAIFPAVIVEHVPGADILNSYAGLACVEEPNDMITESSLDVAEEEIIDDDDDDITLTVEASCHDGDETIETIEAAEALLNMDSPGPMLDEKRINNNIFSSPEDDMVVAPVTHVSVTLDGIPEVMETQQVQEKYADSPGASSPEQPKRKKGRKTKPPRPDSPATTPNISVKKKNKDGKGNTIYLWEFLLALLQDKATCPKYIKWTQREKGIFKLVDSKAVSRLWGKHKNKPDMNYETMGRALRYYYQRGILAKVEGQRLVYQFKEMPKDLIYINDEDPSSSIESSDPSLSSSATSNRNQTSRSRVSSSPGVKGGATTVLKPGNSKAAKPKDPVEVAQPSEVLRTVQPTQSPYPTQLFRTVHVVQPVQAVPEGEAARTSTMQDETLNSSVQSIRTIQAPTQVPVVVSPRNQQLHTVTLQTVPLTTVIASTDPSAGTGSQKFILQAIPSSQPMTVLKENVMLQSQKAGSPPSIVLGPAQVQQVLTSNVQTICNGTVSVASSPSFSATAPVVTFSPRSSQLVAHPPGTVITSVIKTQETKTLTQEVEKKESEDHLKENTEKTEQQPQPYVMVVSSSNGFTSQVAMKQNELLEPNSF
In short: as §1

EHF = target: T4, EHF (Homo sapiens, UniProt Q9NZC4 1-300)
T4 sequence: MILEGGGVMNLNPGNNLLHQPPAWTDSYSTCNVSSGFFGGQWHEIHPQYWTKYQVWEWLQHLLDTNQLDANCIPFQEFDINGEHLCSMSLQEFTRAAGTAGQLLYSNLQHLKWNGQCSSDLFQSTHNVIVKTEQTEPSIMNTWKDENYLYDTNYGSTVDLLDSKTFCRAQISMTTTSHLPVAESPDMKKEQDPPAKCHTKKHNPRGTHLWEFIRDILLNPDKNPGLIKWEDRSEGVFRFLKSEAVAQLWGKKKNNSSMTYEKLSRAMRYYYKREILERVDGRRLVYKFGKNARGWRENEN
In short: as §1

SPIB = SPIB (Homo sapiens, UniProt Q01892 1-262)
Sequence of SPIB (Q01892 whole entry): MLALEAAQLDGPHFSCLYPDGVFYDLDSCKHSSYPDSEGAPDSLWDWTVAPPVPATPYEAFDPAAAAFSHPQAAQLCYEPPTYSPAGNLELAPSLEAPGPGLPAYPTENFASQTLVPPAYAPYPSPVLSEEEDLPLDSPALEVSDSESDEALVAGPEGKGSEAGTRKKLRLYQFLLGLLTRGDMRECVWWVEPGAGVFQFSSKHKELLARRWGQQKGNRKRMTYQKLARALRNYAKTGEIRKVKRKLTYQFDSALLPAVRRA
In short: as §1

ELK3 = target: T5, ELK3 (Homo sapiens, UniProt P41970 1-407)
T5 sequence: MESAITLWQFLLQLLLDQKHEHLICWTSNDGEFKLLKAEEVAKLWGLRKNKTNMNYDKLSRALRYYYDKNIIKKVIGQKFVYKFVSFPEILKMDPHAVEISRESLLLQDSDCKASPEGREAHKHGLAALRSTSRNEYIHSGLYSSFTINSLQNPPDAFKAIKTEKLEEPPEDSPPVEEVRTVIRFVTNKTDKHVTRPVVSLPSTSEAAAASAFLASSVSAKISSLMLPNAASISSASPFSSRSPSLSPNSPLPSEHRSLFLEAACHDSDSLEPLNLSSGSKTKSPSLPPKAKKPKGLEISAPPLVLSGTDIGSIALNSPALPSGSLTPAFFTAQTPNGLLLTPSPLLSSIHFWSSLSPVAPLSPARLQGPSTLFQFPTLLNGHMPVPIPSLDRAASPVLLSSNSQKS
In short: as §1

ETV5 = ETV5 (Homo sapiens, UniProt P41161 1-510)
Sequence of ETV5 (P41161 whole entry): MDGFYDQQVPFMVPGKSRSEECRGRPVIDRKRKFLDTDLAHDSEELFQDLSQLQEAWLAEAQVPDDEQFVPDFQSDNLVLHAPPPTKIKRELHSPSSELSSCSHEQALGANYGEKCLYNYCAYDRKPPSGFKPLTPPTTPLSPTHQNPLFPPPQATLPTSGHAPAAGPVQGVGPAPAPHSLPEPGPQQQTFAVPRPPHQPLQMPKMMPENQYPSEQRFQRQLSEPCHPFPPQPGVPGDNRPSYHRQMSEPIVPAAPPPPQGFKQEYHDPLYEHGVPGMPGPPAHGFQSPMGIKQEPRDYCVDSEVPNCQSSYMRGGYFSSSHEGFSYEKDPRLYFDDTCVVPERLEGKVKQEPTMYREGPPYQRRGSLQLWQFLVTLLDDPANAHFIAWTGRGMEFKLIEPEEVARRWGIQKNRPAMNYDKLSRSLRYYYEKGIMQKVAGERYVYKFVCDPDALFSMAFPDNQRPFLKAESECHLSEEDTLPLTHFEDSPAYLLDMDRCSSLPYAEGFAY
In short: as §1

ELF4 = ELF4 (Homo sapiens, UniProt Q99607 1-663)
Sequence of ELF4 (Q99607 whole entry): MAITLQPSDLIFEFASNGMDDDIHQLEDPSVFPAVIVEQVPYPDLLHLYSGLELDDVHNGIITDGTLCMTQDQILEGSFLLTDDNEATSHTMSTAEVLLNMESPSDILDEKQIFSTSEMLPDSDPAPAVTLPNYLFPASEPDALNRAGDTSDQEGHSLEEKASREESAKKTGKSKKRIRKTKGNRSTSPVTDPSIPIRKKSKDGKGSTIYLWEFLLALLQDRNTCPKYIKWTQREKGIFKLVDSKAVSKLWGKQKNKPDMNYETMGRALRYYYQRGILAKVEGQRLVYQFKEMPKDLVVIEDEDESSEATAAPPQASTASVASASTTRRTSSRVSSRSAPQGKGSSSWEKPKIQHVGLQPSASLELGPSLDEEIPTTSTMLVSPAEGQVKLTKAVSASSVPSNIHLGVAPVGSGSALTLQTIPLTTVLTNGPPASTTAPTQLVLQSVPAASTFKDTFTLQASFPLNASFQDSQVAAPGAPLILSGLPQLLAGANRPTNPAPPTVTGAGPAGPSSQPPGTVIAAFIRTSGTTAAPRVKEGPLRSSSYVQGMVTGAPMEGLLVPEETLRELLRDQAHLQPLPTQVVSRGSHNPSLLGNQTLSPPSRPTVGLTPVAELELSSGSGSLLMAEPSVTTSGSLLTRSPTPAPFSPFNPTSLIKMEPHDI
In short: as §1

ETV2 = target: T6, ETV2 (Homo sapiens, UniProt O00321 1-342)
T6 sequence: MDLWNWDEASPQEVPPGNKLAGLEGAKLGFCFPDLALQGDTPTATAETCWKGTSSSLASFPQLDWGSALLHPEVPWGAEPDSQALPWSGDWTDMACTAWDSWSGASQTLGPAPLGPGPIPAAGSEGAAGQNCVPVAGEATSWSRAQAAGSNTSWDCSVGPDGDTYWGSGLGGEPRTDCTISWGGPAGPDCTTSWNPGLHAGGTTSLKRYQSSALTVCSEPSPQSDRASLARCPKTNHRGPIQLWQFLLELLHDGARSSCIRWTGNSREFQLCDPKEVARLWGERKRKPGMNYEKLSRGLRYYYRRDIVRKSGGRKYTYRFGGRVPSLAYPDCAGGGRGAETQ
In short: as §1

ELF3 = target: T7, ELF3 (Homo sapiens, UniProt P78545 1-371)
T7 sequence: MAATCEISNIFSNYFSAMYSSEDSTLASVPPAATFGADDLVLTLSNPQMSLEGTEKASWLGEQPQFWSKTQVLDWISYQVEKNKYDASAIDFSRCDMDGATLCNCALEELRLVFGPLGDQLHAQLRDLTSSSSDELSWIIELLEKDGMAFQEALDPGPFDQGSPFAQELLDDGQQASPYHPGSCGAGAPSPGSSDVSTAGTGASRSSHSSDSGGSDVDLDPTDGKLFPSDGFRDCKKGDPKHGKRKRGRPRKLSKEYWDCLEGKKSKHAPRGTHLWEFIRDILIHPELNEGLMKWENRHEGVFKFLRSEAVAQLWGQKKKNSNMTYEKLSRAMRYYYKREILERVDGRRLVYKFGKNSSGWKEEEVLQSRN
In short: as §1

ETV1 = ETV1 (Homo sapiens, UniProt P50549 1-477)
Sequence of ETV1 (P50549 whole entry): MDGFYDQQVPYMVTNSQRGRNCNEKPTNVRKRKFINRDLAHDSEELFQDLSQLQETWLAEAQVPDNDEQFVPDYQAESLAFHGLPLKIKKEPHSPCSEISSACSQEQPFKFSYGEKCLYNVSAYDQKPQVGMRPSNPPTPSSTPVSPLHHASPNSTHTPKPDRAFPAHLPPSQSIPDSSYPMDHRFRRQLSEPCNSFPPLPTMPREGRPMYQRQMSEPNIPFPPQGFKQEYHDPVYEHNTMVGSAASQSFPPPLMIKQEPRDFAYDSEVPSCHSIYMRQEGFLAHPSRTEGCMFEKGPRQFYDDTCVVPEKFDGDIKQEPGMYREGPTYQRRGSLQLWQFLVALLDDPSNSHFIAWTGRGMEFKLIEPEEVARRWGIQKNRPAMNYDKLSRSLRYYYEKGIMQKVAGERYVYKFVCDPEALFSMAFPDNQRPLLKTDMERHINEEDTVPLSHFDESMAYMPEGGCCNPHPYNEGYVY
In short: as §1

ERF = target: T8, ERF (Homo sapiens, UniProt P50548 1-548)
T8 sequence: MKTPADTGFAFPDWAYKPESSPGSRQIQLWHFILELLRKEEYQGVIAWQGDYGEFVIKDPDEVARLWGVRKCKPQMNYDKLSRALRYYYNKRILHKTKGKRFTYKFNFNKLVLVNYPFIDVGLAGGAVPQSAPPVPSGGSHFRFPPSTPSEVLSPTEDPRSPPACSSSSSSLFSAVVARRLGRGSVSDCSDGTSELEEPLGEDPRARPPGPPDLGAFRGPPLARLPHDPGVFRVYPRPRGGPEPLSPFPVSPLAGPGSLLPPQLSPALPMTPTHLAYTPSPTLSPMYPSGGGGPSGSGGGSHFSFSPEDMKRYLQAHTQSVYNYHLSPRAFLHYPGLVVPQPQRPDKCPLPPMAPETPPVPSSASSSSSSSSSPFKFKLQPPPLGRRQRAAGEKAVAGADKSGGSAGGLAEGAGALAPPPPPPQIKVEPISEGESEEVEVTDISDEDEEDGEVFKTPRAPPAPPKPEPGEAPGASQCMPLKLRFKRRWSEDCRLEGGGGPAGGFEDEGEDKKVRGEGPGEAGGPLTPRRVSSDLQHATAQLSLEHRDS
In short: as §1

ETV3L = target: T9, ETV3L (Homo sapiens, UniProt Q6ZN32 1-361)
T9 sequence: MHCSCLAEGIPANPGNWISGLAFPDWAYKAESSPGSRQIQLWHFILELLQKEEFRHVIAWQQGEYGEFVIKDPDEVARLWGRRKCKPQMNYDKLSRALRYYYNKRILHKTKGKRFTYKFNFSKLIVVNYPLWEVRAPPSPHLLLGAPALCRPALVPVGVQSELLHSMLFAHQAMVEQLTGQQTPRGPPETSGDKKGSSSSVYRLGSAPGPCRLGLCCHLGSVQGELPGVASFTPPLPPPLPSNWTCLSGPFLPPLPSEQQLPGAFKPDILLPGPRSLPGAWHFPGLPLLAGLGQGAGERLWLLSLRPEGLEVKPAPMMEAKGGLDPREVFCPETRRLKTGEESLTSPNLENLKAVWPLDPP
In short: as §1

ETS2 = target: T10, ETS2 (Homo sapiens, UniProt P15036 1-469)
T10 sequence: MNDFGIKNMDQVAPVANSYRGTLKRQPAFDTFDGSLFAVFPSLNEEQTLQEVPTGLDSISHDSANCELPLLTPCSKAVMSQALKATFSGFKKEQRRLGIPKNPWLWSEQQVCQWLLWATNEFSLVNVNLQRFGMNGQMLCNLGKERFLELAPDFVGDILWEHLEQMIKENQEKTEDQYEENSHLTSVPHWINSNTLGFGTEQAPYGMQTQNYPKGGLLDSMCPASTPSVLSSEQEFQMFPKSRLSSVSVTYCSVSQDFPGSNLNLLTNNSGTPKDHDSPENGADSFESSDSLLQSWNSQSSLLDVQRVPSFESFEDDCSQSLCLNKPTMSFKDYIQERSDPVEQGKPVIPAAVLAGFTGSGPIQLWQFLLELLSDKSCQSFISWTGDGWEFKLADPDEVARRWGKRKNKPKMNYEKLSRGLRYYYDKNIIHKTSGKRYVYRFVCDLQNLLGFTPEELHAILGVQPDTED
In short: as §1

ETV3 = target: T11, ETV3 (Homo sapiens, UniProt P41162-2 1-143)
T11 sequence: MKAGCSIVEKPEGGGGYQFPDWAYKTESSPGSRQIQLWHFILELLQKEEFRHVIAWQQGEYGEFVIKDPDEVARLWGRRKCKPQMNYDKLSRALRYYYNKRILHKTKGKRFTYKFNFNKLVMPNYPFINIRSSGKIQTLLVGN
In short: as §1

ETV6 = ETV6 (Homo sapiens, UniProt P41212 1-452)
Sequence of ETV6 (P41212 whole entry): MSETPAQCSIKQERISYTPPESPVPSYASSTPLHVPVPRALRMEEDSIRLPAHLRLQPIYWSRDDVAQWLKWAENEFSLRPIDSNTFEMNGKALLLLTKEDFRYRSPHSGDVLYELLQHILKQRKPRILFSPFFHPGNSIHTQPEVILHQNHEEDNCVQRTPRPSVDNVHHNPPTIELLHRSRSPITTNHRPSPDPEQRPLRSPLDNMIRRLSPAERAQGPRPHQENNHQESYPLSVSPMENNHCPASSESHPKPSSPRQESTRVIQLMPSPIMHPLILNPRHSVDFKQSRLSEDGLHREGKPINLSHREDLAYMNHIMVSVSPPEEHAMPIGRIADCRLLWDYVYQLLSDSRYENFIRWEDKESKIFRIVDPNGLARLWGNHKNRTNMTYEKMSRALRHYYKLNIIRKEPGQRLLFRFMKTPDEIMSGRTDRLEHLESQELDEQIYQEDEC
In short: as §1

## CAAGTT
FLI1
  binding signal: 1.11 fold enrichment (6-mer frequency, TF over GST control)
ELK1
  binding signal: 1.06 fold enrichment (6-mer frequency, TF over GST control)
ERG
  binding signal: 1.08 fold enrichment (6-mer frequency, TF over GST control)
ELF1
  binding signal: 1.06 fold enrichment (6-mer frequency, TF over GST control)
EHF
  binding signal: 1.02 fold enrichment (6-mer frequency, TF over GST control)
SPIB
  binding signal: 1.1 fold enrichment (6-mer frequency, TF over GST control)
ELK3
  binding signal: 1.03 fold enrichment (6-mer frequency, TF over GST control)
ETV5
  binding signal: 1.08 fold enrichment (6-mer frequency, TF over GST control)
ELF4
  binding signal: 1.09 fold enrichment (6-mer frequency, TF over GST control)
ETV2
  binding signal: 1.03 fold enrichment (6-mer frequency, TF over GST control)
ELF3
  binding signal: 1.06 fold enrichment (6-mer frequency, TF over GST control)
ETV1
  binding signal: 1.05 fold enrichment (6-mer frequency, TF over GST control)
ERF
  binding signal: 1.2 fold enrichment (6-mer frequency, TF over GST control)
ETV3L
  binding signal: 1.1 fold enrichment (6-mer frequency, TF over GST control)
ETS2
  binding signal: 1.13 fold enrichment (6-mer frequency, TF over GST control)
ETV3
  binding signal: 1.16 fold enrichment (6-mer frequency, TF over GST control)
ETV6
  binding signal: 1.09 fold enrichment (6-mer frequency, TF over GST control)
